According to PubChem BioAssay AID2098 (Broad Institute, 2009):
Out of some 300,000 compounds screened, about 2,300 (0.77%) were called active.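 The calls were made as follows: active = more than half of replicate wells show activity change below -50%, luminescence cut by over half; inconclusive = some wells, but at most half, below -50%; inactive = no replicate well below -50%.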 The list comes from a sample in which actives are over-represented; it also holds similar structures and randomly drawn compounds.

Assay: HSF1 inhibitors in luciferase reporter cells, primary screen, cell-based, NIH3T3, luminescence (AID 2098);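 also: luciferase reports HSF-1 transcriptional activity via heat shock element; 0% = median of DMSO wells and -100% = zero luminescence signal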
Settings: NIH3T3-HGL HSE-luciferase, MG132-induced, luminescence 8 h; hits give low values; screened at 7.5 µM (by protocol)

Activity change, negative = inhibition, inactive:
CC(=O)O[C@H]1CC[C@@]2(C)[C@@H](CC[C@@H]3[C@@H]2CC[C@]2(C)[C@@H](C(C)(C)O)C[C@@H]32)C1 -1.58%
COc1cc(SC)ccc1C(=O)Nc1cc(C)ccn1 28.6%
CCCCn1c(N)c(N(CCC(C)C)C(=O)CC2OC(=O)c3ccccc32)c(=O)[nH]c1=O (stereo not drawn) 3.21%
O=C(NC1CC1)C1=C[C@H](c2coc3ccccc3c2=O)C[C@H](OCCCCO)O1 -5.11%
S=c1[nH]c(-c2cccs2)cn1-c1ccccc1 2.33%
Cc1ccc(S(=O)(=O)CCC(=O)OCC(=O)N(C)C2CCS(=O)(=O)C2)cc1 (stereo not drawn) -3.16%
CCCc1c(C(=O)Nc2ccc(F)cc2)cnn1-c1ccccc1 6.52%
Cc1ccc(C(=O)C(C)OC(=O)Cc2n[nH]c(=O)c3ccccc23)cc1C (stereo not drawn) -5.5%
COc1ccc(NC(=O)CN(C)C(=O)c2ccc(COc3ccccc3)o2)cc1 3.16%
O=C(CSc1ncccn1)NC(=O)NCc1ccccc1 2.98%
O=C(N/N=C/c1ccc([N+](=O)[O-])o1)c1cccc(S(=O)(=O)N2CCOCC2)c1 6.48%
CC1CCN(CC(O)COc2ccc(C(=O)c3ccccc3)cc2)CC1 (stereo not drawn) -15%
Cc1cc(C(=O)OC(C)C(=O)NC2CCCCC2C)c(C)o1 (stereo not drawn) 3.94%
CCCCN1C(N)=NC[C@@H]1CC1CCCCC1 -7.88%
O=[N+]([O-])c1cccc(C=NN=Cc2ccccc2O)c1 -25.2%
CN1CCN(S(=O)(=O)c2ccc(Nc3ccc(F)cc3)nc2)CC1 -3.3%
O=C(NCCCc1ccccc1)C(=O)NCC1OCCN1S(=O)(=O)c1ccccc1 (stereo not drawn) 3.32%
CN(CC(=O)Nc1ccccc1Cl)C(=O)COc1cccc2c1OC(C)(C)C2 4.06%
CCCCC(CC)CNC(=O)CCCCn1c(=O)[nH]c2ccsc2c1=O (stereo not drawn) 1.08%
C=CCn1c(C)cc(C(=O)CN2C(=O)c3ccccc3C2=O)c1C 8.2%
CSc1nsc(NC(=O)Nc2ccccc2)n1 4.05%
Cc1nn(-c2ccccc2)c(-n2cccc2)c1C(=O)O -12.1%
O=C(NC1CCCCC1)c1ccc(CNc2c(N3CCOCC3)c(=O)c2=O)cc1 -0.199%

Activity change, negative = inhibition, active:
COc1ccccc1C(=O)NC(=S)Nc1ccccc1N1CCCCC1 -53.8%
C/C(=C/C(=O)N1CCN(C)CC1)C(=O)O -83.7%
Cc1ccc(C(=O)NN(CCC#N)C2=NS(=O)(=O)c3ccccc32)cc1 -53.5%
O=C(Nc1cccc(F)c1)c1cc(-c2ccco2)nc2ccccc12 -58.6%
CCN(CCCNC(=O)CCn1c(=O)[nH]c2ccsc2c1=O)c1ccccc1 -61.9%
